Experiments:
Test in all cases: PBM binding z-score (relative to random genomic background probes); higher = stronger binding; sequences stand for … in GC…GCGATTGACAGCGTAGAATGAAGG
[1] = test system: FXR:RXRa (NR concentration 270 nM, RXRa partner concentration 90 nM)
In short: (§1)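 For binding z-scores, the reference was random background probes on custom Agilent 4×180K protein-binding microarrays. These arrays were incubated 1 h with ligand-free nuclear receptor dimers in PBS pH 7.4, 2% milk, 0.02% Triton X-100, 1 mM DTT, 0.2 mg/mL BSA and 0.4 mg/ml salmon testes DNA. Fluorescence was scanned after antibody detection of each partner (one per run) and regression-normalized.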

[2] = test system: LXRa:RXRa (NR concentration 270 nM, RXRa partner concentration 90 nM)
In short: as §1

[3] = test system: LXRa homodimer (NR concentration 270 nM)
In short: as §1

[4] = test system: LXRb:RXRa (NR concentration 270 nM, RXRa partner concentration 90 nM)
In short: as §1

[5] = test system: LXRb homodimer (NR concentration 270 nM)
In short: as §1

[6] = test system: PPARa:RXRa (NR concentration 270 nM, RXRa partner concentration 90 nM)
In short: as §1

[7] = test system: PPARg:RXRa (NR concentration 180 nM, RXRa partner concentration 90 nM)
In short: as §1

[8] = test system: PPARg:RXRa 270nM:90nM, anti-RXR (NR concentration 270 nM, RXRa partner concentration 90 nM)
In short: as §1

[9] = test system: PPARg:RXRa 30nM:10nM, anti-RXR (NR concentration 30 nM, RXRa partner concentration 10 nM)
In short: as §1

[10] = test system: PPARg:RXRa 90nM:30nM, anti-RXR (NR concentration 90 nM, RXRa partner concentration 30 nM)
In short: as §1

[11] = test system: PPARg:RXRa DBDmut IVT, anti-RXR (DBD mutation: RXRa K156A/R161A, NR concentration 270 nM, RXRa partner concentration 90 nM)
In short: as §1

[12] = test system: PPARg:RXRa IVT, anti-PPARg (NR concentration 270 nM, RXRa partner concentration 90 nM)
In short: as §1

[13] = test system: PPARg DBDmut:RXRa IVT, anti-PPARg (DBD mutation: PPARg1 K132A/R137A, NR concentration 270 nM, RXRa partner concentration 90 nM)
In short: as §1

[14] = test system: PPARg DBDmut IVT, anti-PPARg (DBD mutation: PPARg1 K132A/R137A, NR concentration 270 nM)
In short: as §1

[15] = test system: PPARg homodimer (NR concentration 180 nM)
In short: as §1

[16] = test system: PXR:RXRa (NR concentration 270 nM, RXRa partner concentration 90 nM)
In short: as §1

[17] = test system: PXR homodimer (NR concentration 270 nM)
In short: as §1

[18] = test system: RARa:RXR (NR concentration 270 nM, RXRa partner concentration 90 nM)
In short: as §1

[19] = test system: RARa homodimer (NR concentration 270 nM)
In short: as §1

[20] = test system: RARb:RXRa (NR concentration 270 nM, RXRa partner concentration 90 nM)
In short: as §1

Sequence	PBM binding z-score [1]	PBM binding z-score [2]	PBM binding z-score [3]	PBM binding z-score [4]	PBM binding z-score [5]	PBM binding z-score [6]	PBM binding z-score [7]	PBM binding z-score [8]	PBM binding z-score [9]	PBM binding z-score [10]	PBM binding z-score [11]	PBM binding z-score [12]	PBM binding z-score [13]	PBM binding z-score [14]	PBM binding z-score [15]	PBM binding z-score [16]	PBM binding z-score [17]	PBM binding z-score [18]	PBM binding z-score [19]	PBM binding z-score [20]
TAGCCTAGGTAATTGGGCCAGTATAGTACGCATC	-0.768	-1.07	-0.581	-0.51	-0.491	0.679	0.785	0.424	-0.205	-0.132	1.83	2.8	0.0704	-0.276	-0.531	-0.502	-0.469	-0.743	-0.501	-0.455
GCTATTAGTTGAAAGGGCATCCGAATGATTCTCG	0.204	0.581	0.00348	0.69	0.0114	2.22	2.35	4.39	2.34	3.96	0.6	0.576	0.336	0.482	1.17	0.67	0.374	1.21	0.477	1.65
CGAACTAGCTCAGAACAGGACAGTGAAGGATGAT	-0.682	-0.642	-0.0403	-0.877	-0.565	-0.547	0.544	-0.694	-0.189	-0.609	-0.0249	-0.714	-0.195	0.0741	-0.71	-0.669	0.0442	-0.393	0.354	-0.236
AATACAGGGTCATCGTAGGCCAGAGTGCGCACAG	7.13	6.46	2.47	4.75	1.07	5.99	6.7	6.16	2.72	4.73	2.61	4.22	1.07	1.13	1.9	4.97	0.782	4.82	0.464	4.48
ATTCAAAGTTCAGGACGAGGTAACGTAAAGCACG	4.14	4.12	1.92	2.22	1.06	3.21	2.19	2.41	1.01	1.54	-0.268	1.33	1.03	0.76	1.93	2.95	1.44	3.01	0.385	4.19
TCTATCAGTTGAAGGGCAACCGACGAGTCCGTTT	0.369	0.777	-0.273	0.501	-0.0897	0.935	0.152	2	3.44	2.89	2.02	0.545	-0.244	0.0205	0.44	0.571	0.541	0.596	0.00832	1.63
TGTTAAAGTTCAAAGGTAACGTAAGTATCCACAC	6.98	6.1	5.38	4.53	2.3	5.47	7.2	6.84	4.03	6.36	0.162	3.26	2.15	2.02	3.98	5.77	4.11	6.35	1.41	4.93
TCTGCTAGGTCAACGCTGGTCAGCTAATCTGCTA	3.47	3.1	-0.234	1.74	-0.356	3.27	2.09	3.24	1.85	2.54	4.5	4.5	0.648	0.00924	1.34	2	-1.26	2.35	-1.41	4.16
CCTACTGGCCCACGAAAGGTCATTGATTCAGTGA	3.58	4.35	5.66	4.39	0.684	4.2	0.749	2.36	0.593	1.47	-0.126	0.861	-0.814	-1.14	3	5.2	1.92	5.64	2.79	3.94
ATCTCTAGGTAACAAGTGCAGTGAAAGAGAGGAC	0.0619	0.181	-0.0829	-0.182	0.699	0.43	1.07	1.38	0.591	1.05	2.78	2.62	1.24	0.573	0.521	0.133	0.353	0.0235	0.451	0.586
CCTTACGGCTCAAGGTTATAGCACGGGTGGTACG	0.272	0.347	0.117	0.126	-0.259	0.445	0.607	0.552	0.388	0.076	-0.441	-0.312	-1.23	-0.222	0.358	0.204	0.404	0.389	0.282	0.562
TCTGCTAGATCAGTTGGTCAGCTAACGAGCTGCC	-2.98	-0.794	-1.07	-0.988	-0.764	-0.465	-0.552	0.389	1.24	0.547	0.357	-0.283	-0.43	-0.675	-2.6	-0.872	-1.07	-0.915	-1.97	-0.199
CCTACTGGGCGATCAGGTCATTGATATCAACGTT	0.953	0.548	0.541	0.798	-0.539	1.44	0.524	1.26	0.0672	0.741	1.18	1.66	-0.36	-0.403	0.86	1.29	0.227	1.47	0.157	1.6
TAGCCTAGGTCATTGGTCCAGTATAGTACGCATC	3.97	3.31	1.33	2.7	0.535	3.56	2.48	2.55	0.941	2.27	2.05	2.93	0.413	0.614	1.51	1.76	0.043	2.39	0.179	3.58
TCTACAGGGTCAAAGGCCAGAGTACGAATGTCGA	7.34	4.67	0.313	4.11	0.605	5.99	7.62	7.12	5.3	6.93	2.69	4.11	0.545	0.757	1.6	4.1	0.202	5.76	0.385	4.29
TCTATTAGGTGAAGGGCAACCGACGAGTCCGTTT	0.937	1.07	0.449	0.669	0.667	2.44	4	5.18	4.86	5.44	5.49	4.75	1.19	0.901	1.58	0.47	0.805	0.687	0.733	2
GCTGCTAGGTGAACTGATGGTCAGCTAAAGCTCG	-0.0942	-0.291	-0.843	-0.328	-1.56	1.27	0.329	0.967	-0.226	0.635	3.85	2.6	-0.641	-1.06	-0.326	-0.0218	-0.684	0.388	-1.4	0.944

From the supplement of paper PMC6555819
